Measured values from the supplement of paper PMC4466140.

What follows are binders tested against AgAbp1 (assay: SPOT peptide array binding signal intensity (averaged, normalized) (arbitrary units (background-subtracted, floor 0; scale differs between SH3 domains)); higher = stronger binding of the SH3 domain to the peptide).
In short: (§1)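 Detection of bound protein relied on anti-GST antibody, an HRP anti-mouse secondary and luminol, with imaging and quantification in Genespotter. The bound protein was GST-fused SH3 domains from four yeast species, incubated at 10 μg/ml overnight at 4°C in TBS-based blocking buffer on cellulose membranes carrying synthetic 15-mer peptides with cysteines replaced by serines. Binding signal is normalized, background-subtracted spot intensity averaged over replicates, in arbitrary units that differ between domains.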

Binder | SPOT peptide array binding signal intensity
DAPASKPSVPPRNYF | 2.5

Each binder was assayed against AgBbc1 in the same assay as above.
In short: as §1

Binder | SPOT peptide array binding signal intensity
DAPASKPSVPPRNYF | 239

The binders below were run against AgBem1-D1 in the same assay as above.
In short: as §1

Binder | SPOT peptide array binding signal intensity
DAPASKPSVPPRNYF | 2

Each binder was assayed against AgBzz1-D1 in the same assay as above.
In short: as §1

Binder | SPOT peptide array binding signal intensity
DAPASKPSVPPRNYF | 26.5

Each binder was assayed against AgBzz1-D2 in the same assay as above.
In short: as §1

Binder | SPOT peptide array binding signal intensity
DAPASKPSVPPRNYF | ≤ 0

The binders below were run against AgCyk3 in the same assay as above.
In short: as §1

Binder | SPOT peptide array binding signal intensity
DAPASKPSVPPRNYF | 2.5

Each binder was assayed against AgFus1 in the same assay as above.
In short: as §1

Binder | SPOT peptide array binding signal intensity
DAPASKPSVPPRNYF | ≤ 0

The binders below were run against AgHof1 in the same assay as above.
In short: as §1

Binder | SPOT peptide array binding signal intensity
DAPASKPSVPPRNYF | ≤ 0

These binders were tested against AgHse1 in the same assay as above.
In short: as §1

Binder | SPOT peptide array binding signal intensity
DAPASKPSVPPRNYF | ≤ 0

These binders were tested against AgLsb1 in the same assay as above.
In short: as §1

Binder | SPOT peptide array binding signal intensity
DAPASKPSVPPRNYF | 1080

The binders below were run against AgLsb4 in the same assay as above.
In short: as §1

Binder | SPOT peptide array binding signal intensity
DAPASKPSVPPRNYF | 69.5

What follows are binders tested against AgMyo5 in the same assay as above.
In short: as §1

Binder | SPOT peptide array binding signal intensity
DAPASKPSVPPRNYF | ≤ 0

The binders below were run against AgNbp2 in the same assay as above.
In short: as §1

Binder | SPOT peptide array binding signal intensity
DAPASKPSVPPRNYF | 45

These binders were tested against AgRvs167 in the same assay as above.
In short: as §1

Binder | SPOT peptide array binding signal intensity
DAPASKPSVPPRNYF | 13.2

The binders below were run against AgSho1 in the same assay as above.
In short: as §1

Binder | SPOT peptide array binding signal intensity
DAPASKPSVPPRNYF | 1

What follows are binders tested against AgSla1-D1-D2 in the same assay as above.
In short: as §1

Binder | SPOT peptide array binding signal intensity
DAPASKPSVPPRNYF | ≤ 0

What follows are binders tested against AgSla1-D3 in the same assay as above.
In short: as §1

Binder | SPOT peptide array binding signal intensity
DAPASKPSVPPRNYF | ≤ 0

The binders below were run against CaAbp1-D1 in the same assay as above.
In short: as §1

Binder | SPOT peptide array binding signal intensity
DAPASKPSVPPRNYF | 17.5

The binders below were run against CaAbp1-D2 in the same assay as above.
In short: as §1

Binder | SPOT peptide array binding signal intensity
DAPASKPSVPPRNYF | 3

These binders were tested against CaBbc1 in the same assay as above.
In short: as §1

Binder | SPOT peptide array binding signal intensity
DAPASKPSVPPRNYF | 962

Each binder was assayed against CaBem1-D1 in the same assay as above.
In short: as §1

Binder | SPOT peptide array binding signal intensity
DAPASKPSVPPRNYF | ≤ 0

The binders below were run against CaBzz1-D1 in the same assay as above.
In short: as §1

Binder | SPOT peptide array binding signal intensity
DAPASKPSVPPRNYF | 190

Each binder was assayed against CaBzz1-D2 in the same assay as above.
In short: as §1

Binder | SPOT peptide array binding signal intensity
DAPASKPSVPPRNYF | 5.75

The binders below were run against CaCyk3 in the same assay as above.
In short: as §1

Binder | SPOT peptide array binding signal intensity
DAPASKPSVPPRNYF | 34.5

What follows are binders tested against CaFus1 in the same assay as above.
In short: as §1

Binder | SPOT peptide array binding signal intensity
DAPASKPSVPPRNYF | ≤ 0

The binders below were run against CaHof1 in the same assay as above.
In short: as §1

Binder | SPOT peptide array binding signal intensity
DAPASKPSVPPRNYF | ≤ 0

These binders were tested against CaHse1 in the same assay as above.
In short: as §1

Binder | SPOT peptide array binding signal intensity
DAPASKPSVPPRNYF | ≤ 0

These binders were tested against CaLsb1 in the same assay as above.
In short: as §1

Binder | SPOT peptide array binding signal intensity
DAPASKPSVPPRNYF | 35

These binders were tested against CaLsb4 in the same assay as above.
In short: as §1

Binder | SPOT peptide array binding signal intensity
DAPASKPSVPPRNYF | 427

These binders were tested against CaMyo5 in the same assay as above.
In short: as §1

Binder | SPOT peptide array binding signal intensity
DAPASKPSVPPRNYF | ≤ 0

Each binder was assayed against CaNbp2 in the same assay as above.
In short: as §1

Binder | SPOT peptide array binding signal intensity
DAPASKPSVPPRNYF | ≤ 0

Each binder was assayed against CaRvs167 in the same assay as above.
In short: as §1

Binder | SPOT peptide array binding signal intensity
DAPASKPSVPPRNYF | 199

The binders below were run against CaRvs167-3 in the same assay as above.
In short: as §1

Binder | SPOT peptide array binding signal intensity
DAPASKPSVPPRNYF | ≤ 0

These binders were tested against CaSho1 in the same assay as above.
In short: as §1

Binder | SPOT peptide array binding signal intensity
DAPASKPSVPPRNYF | ≤ 0

The binders below were run against CaSla1-D1-D2 in the same assay as above.
In short: as §1

Binder | SPOT peptide array binding signal intensity
DAPASKPSVPPRNYF | 38

What follows are binders tested against CaSla1-D3 in the same assay as above.
In short: as §1

Binder | SPOT peptide array binding signal intensity
DAPASKPSVPPRNYF | ≤ 0

The binders below were run against ScAbp1 in the same assay as above.
In short: as §1

Binder | SPOT peptide array binding signal intensity
DAPASKPSVPPRNYF | ≤ 0

These binders were tested against ScBbc1 in the same assay as above.
In short: as §1

Binder | SPOT peptide array binding signal intensity
DAPASKPSVPPRNYF | 5.5

Each binder was assayed against ScBem1-D1 in the same assay as above.
In short: as §1

Binder | SPOT peptide array binding signal intensity
DAPASKPSVPPRNYF | 2

These binders were tested against ScBzz1-D1 in the same assay as above.
In short: as §1

Binder | SPOT peptide array binding signal intensity
DAPASKPSVPPRNYF | 20

What follows are binders tested against ScBzz1-D2 in the same assay as above.
In short: as §1

Binder | SPOT peptide array binding signal intensity
DAPASKPSVPPRNYF | 10

What follows are binders tested against ScCyk3 in the same assay as above.
In short: as §1

Binder | SPOT peptide array binding signal intensity
DAPASKPSVPPRNYF | ≤ 0

What follows are binders tested against ScFus1 in the same assay as above.
In short: as §1

Binder | SPOT peptide array binding signal intensity
DAPASKPSVPPRNYF | ≤ 0

What follows are binders tested against ScHof1 in the same assay as above.
In short: as §1

Binder | SPOT peptide array binding signal intensity
DAPASKPSVPPRNYF | ≤ 0

What follows are binders tested against ScHse1 in the same assay as above.
In short: as §1

Binder | SPOT peptide array binding signal intensity
DAPASKPSVPPRNYF | ≤ 0

These binders were tested against ScLsb1 in the same assay as above.
In short: as §1

Binder | SPOT peptide array binding signal intensity
DAPASKPSVPPRNYF | 681

Each binder was assayed against ScLsb2 in the same assay as above.
In short: as §1

Binder | SPOT peptide array binding signal intensity
DAPASKPSVPPRNYF | 2160

What follows are binders tested against ScLsb3 in the same assay as above.
In short: as §1

Binder | SPOT peptide array binding signal intensity
DAPASKPSVPPRNYF | 1550

Each binder was assayed against ScLsb4 in the same assay as above.
In short: as §1

Binder | SPOT peptide array binding signal intensity
DAPASKPSVPPRNYF | 293

The binders below were run against ScMyo3 in the same assay as above.
In short: as §1

Binder | SPOT peptide array binding signal intensity
DAPASKPSVPPRNYF | ≤ 0

The binders below were run against ScMyo5 in the same assay as above.
In short: as §1

Binder | SPOT peptide array binding signal intensity
DAPASKPSVPPRNYF | ≤ 0

What follows are binders tested against ScNbp2 in the same assay as above.
In short: as §1

Binder | SPOT peptide array binding signal intensity
DAPASKPSVPPRNYF | 526

Each binder was assayed against ScPex13 in the same assay as above.
In short: as §1

Binder | SPOT peptide array binding signal intensity
DAPASKPSVPPRNYF | 1310

What follows are binders tested against ScRvs167 in the same assay as above.
In short: as §1

Binder | SPOT peptide array binding signal intensity
DAPASKPSVPPRNYF | 1530

The binders below were run against ScSho1 in the same assay as above.
In short: as §1

Binder | SPOT peptide array binding signal intensity
DAPASKPSVPPRNYF | ≤ 0

These binders were tested against ScSla1-D1-D2 in the same assay as above.
In short: as §1

Binder | SPOT peptide array binding signal intensity
DAPASKPSVPPRNYF | 329

These binders were tested against ScSla1-D3 in the same assay as above.
In short: as §1

Binder | SPOT peptide array binding signal intensity
DAPASKPSVPPRNYF | 145

The binders below were run against SpAbp1-D1 in the same assay as above.
In short: as §1

Binder | SPOT peptide array binding signal intensity
DAPASKPSVPPRNYF | 3

These binders were tested against SpBbc1 in the same assay as above.
In short: as §1

Binder | SPOT peptide array binding signal intensity
DAPASKPSVPPRNYF | 182

These binders were tested against SpBzz1-D1 in the same assay as above.
In short: as §1

Binder | SPOT peptide array binding signal intensity
DAPASKPSVPPRNYF | 95

Each binder was assayed against SpBzz1-D2 in the same assay as above.
In short: as §1

Binder | SPOT peptide array binding signal intensity
DAPASKPSVPPRNYF | 0.5

Each binder was assayed against SpCyk3 in the same assay as above.
In short: as §1

Binder | SPOT peptide array binding signal intensity
DAPASKPSVPPRNYF | ≤ 0

The binders below were run against SpHof1 in the same assay as above.
In short: as §1

Binder | SPOT peptide array binding signal intensity
DAPASKPSVPPRNYF | 1

The binders below were run against SpHof1-2 in the same assay as above.
In short: as §1

Binder | SPOT peptide array binding signal intensity
DAPASKPSVPPRNYF | 2

What follows are binders tested against SpHof1-3 in the same assay as above.
In short: as §1

Binder | SPOT peptide array binding signal intensity
DAPASKPSVPPRNYF | 11

What follows are binders tested against SpHse1 in the same assay as above.
In short: as §1

Binder | SPOT peptide array binding signal intensity
DAPASKPSVPPRNYF | ≤ 0

What follows are binders tested against SpLsb1 in the same assay as above.
In short: as §1

Binder | SPOT peptide array binding signal intensity
DAPASKPSVPPRNYF | 756

The binders below were run against SpLsb4 in the same assay as above.
In short: as §1

Binder | SPOT peptide array binding signal intensity
DAPASKPSVPPRNYF | 3340

The binders below were run against SpMyo1 in the same assay as above.
In short: as §1

Binder | SPOT peptide array binding signal intensity
DAPASKPSVPPRNYF | 2

The binders below were run against SpNbp2 in the same assay as above.
In short: as §1

Binder | SPOT peptide array binding signal intensity
DAPASKPSVPPRNYF | 3

The binders below were run against SpPex13 in the same assay as above.
In short: as §1

Binder | SPOT peptide array binding signal intensity
DAPASKPSVPPRNYF | ≤ 0

Each binder was assayed against SpRvs167 in the same assay as above.
In short: as §1

Binder | SPOT peptide array binding signal intensity
DAPASKPSVPPRNYF | 802

Each binder was assayed against SpSla1-D1-D2 in the same assay as above.
In short: as §1

Binder | SPOT peptide array binding signal intensity
DAPASKPSVPPRNYF | ≤ 0

What follows are binders tested against SpSla1-D3 in the same assay as above.
In short: as §1

Binder | SPOT peptide array binding signal intensity
DAPASKPSVPPRNYF | ≤ 0
